HCMV inh: qHTS Assay for inhibitors of the human cytomegalovirus (HCMV); HFF cells, HCMV-luciferase reporter, 72 h; stronger effect = lower value; activity change, negative = inhibition, % at 57.5 µM; 410,000 compounds, 4.5% hits; AID 1259415, 2018; in the data active = activity change below about -60%; inconclusive = no clear call, values can overlap the other calls; inactive = above about -39%
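Luciferase read-out from HCMV-luciferase-infected HFFs (MOI 1 PFU/cell) 72 h post infection at 37C; compounds added after 16 h cell attachment; activity normalized between buffer-only basal and Salinomycin (10uM) inhibitor controls.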
Marburg entry inh: qHTS for inhibitors of binding or entry into cells for Marburg Virus. Marburg virus pseudotyped entry inhibition, cell reporter. Potency, µM (top dose mostly 37.8 µM), most hits filed as inhibitors. 300,000 compounds, 1.8% hits. AID 540276, 2011; calls by dose curve; tested in HEK293 cells
FMDV antiviral: High Throughput Screening for Foot and Mouth Disease Virus Antivirals; 410,000 compounds, 1.2% hits; FMDV antiviral cell-based qHTS; Potency, µM (doses to about 57.9 µM), actives largely listed as inhibitors; AID 1159524, 2015; calls by dose curve; tested in HEK293T cells; also: read-out not given here; nearly all actives have a fitted effect of over 45% in size
LASV entry inh: qHTS for Inhibitors of binding or entry into cells for Lassa Virus. Lassa virus pseudotype entry inhibition, cell reporter. Potency, µM (doses to about 37.9 µM), most hits filed as inhibitors. 300,000 compounds, 1.2% hits. AID 540256, 2011; calls by dose curve; tested in HEK293 cells; also: nearly all actives have a fitted effect of over 50% in size
Large screens that a line does not name were inactive; ! = repeats disagree. This is a sample that favours compounds with a hit; in the whole collection about 6.2% have one here.

S=C1SCN(Cc2ccco2)CN1Cc1ccco1	HCMV inh -99, Marburg entry inh inconclusive, LASV entry inh inconclusive
COc1cccc(C(=O)C(=O)NC(C)(C)C)c1	none (no result: Marburg entry inh, FMDV antiviral, LASV entry inh)
CCOC(=O)c1c(NC(=O)/C=C/C(=O)O)sc(C)c1-c1ccc(F)cc1	FMDV antiviral 31.6µM
CN1C(=O)c2ccccc2NC(=O)[C@]12O[C@@H]2c1ccccc1	none (no result: Marburg entry inh, LASV entry inh)
CC(=O)Nc1ccc(OC[C@@H](O)CNC(C)C)cc1	none (no result: HCMV inh, Marburg entry inh, LASV entry inh)
CC1C(=O)N(Cc2cn(Cc3ccco3)nn2)CCS(=O)(=O)N1Cc1ccc(-c2ccc(F)cc2)cc1 (stereo unspecified)	none (no result: Marburg entry inh, LASV entry inh)
COc1ccc(NC(=O)CSc2ncnc3c2cnn3CCc2ccccc2)cc1	Marburg entry inh inconclusive, LASV entry inh 11.2µM
Cc1cc([N+](=O)[O-])nn1CC(=O)Nc1ccc(Cl)cn1	HCMV inh -60
Cn1c(=O)[nH]c(=O)c2c1nc([N+](=O)[O-])n2Cc1ccccc1	HCMV inh -97.2, Marburg entry inh inconclusive, FMDV antiviral 7.94µM, LASV entry inh inconclusive
Cc1cccc(OCC(=O)Nc2ccc3c(c2)nc(CCN2CCC(C)CC2)n3C)c1	HCMV inh -69 (no result: Marburg entry inh, LASV entry inh)
CCC(=O)Nc1ccc2nc(SCCOc3ccccc3)sc2c1	HCMV inh -63, Marburg entry inh inconclusive
CN1CCN(c2ccc(C(F)(F)F)cc2NC(=O)c2ccco2)CC1	Marburg entry inh 10µM
CCOc1ccccc1C=Nc1ccccc1C(=O)Nc1ccccc1	none
CNC(=S)N/N=C/c1ccc(-c2ccc(C(=O)O)cc2)o1	none (no result: Marburg entry inh, LASV entry inh)
CCCCCCc1nc2ccccc2c(=O)n1NC(=O)c1c(O)c2c(n(CC(C)C)c1=O)CCCC2	HCMV inh -92.8, LASV entry inh inconclusive
N#CC1=C(SCC(=O)NC2CC2)NC(=O)C(C#N)C12CCCCC2 (stereo unspecified)	none
FC(F)(F)c1cccc(-c2cc(C3CCNCC3)[nH]n2)c1	HCMV inh -72, Marburg entry inh inconclusive, LASV entry inh inconclusive
Cc1ccc(NC(=O)CCC(=O)c2cccs2)cc1F	HCMV inh -64
Cn1c(=O)c2c(nc(Sc3ncccn3)n2Cc2ccc(Cl)cc2)n(C)c1=O	HCMV inh -61, FMDV antiviral inconclusive (no result: Marburg entry inh, LASV entry inh)
O=C(Cn1c(SCC(=O)Nc2ccc(F)cc2)nc2ccccc21)NCc1ccc(F)cc1	LASV entry inh inconclusive (no result: Marburg entry inh)
CCCS(=O)(=O)N1CCC(C(=O)NC2CCCCC2C)CC1 (stereo unspecified)	none
CC(C)(C)c1ccc(OCCC(=O)NCC(c2cccs2)N2CCOCC2)cc1 (stereo unspecified)	FMDV antiviral inconclusive
CCCc1[nH]nc2c1C(/C(C)=C/c1ccccc1)C(C#N)=C(N)O2 (stereo unspecified)	HCMV inh -83, Marburg entry inh inconclusive (no result: FMDV antiviral)
O=[N+]([O-])c1ccc(S(=O)(=O)CC2CSc3nc4ccccc4n32)cc1 (stereo unspecified)	HCMV inh -79, Marburg entry inh inconclusive, LASV entry inh inconclusive
CCN(CC)c1cc(C)c2cc(NC(=O)c3cc(OC)cc(OC)c3)ccc2n1	HCMV inh -84.5, LASV entry inh inconclusive
O=C(CN1C(=O)NC2(CCCCCC2)C1=O)N1CCCCC1	none (no result: Marburg entry inh, LASV entry inh)
CC(=O)Nc1ccc2cc3ccc(NC(C)=O)cc3nc2c1	HCMV inh -98 (no result: Marburg entry inh, LASV entry inh)
Cc1ccn(-c2n[nH]c(C)c2[N+](=O)[O-])n1	Marburg entry inh inconclusive
COc1cccc(-n2c(-c3ccco3)nc3c(cnn3-c3ccc(Cl)cc3)c2=O)c1	HCMV inh -67, FMDV antiviral inconclusive, LASV entry inh inconclusive
COc1cc(-c2nnc(COC(=O)c3cc(C)nc4ccc(C)cc34)o2)cc(OC)c1OC	none
CCN(c1ccccc1)S(=O)(=O)c1cccc(C(=O)NCC(c2ccco2)N2CCCCC2)c1 (stereo unspecified)	HCMV inh -71, Marburg entry inh inconclusive
OC(CN1CCOCC1)Cn1c(-c2cccc(Cl)c2)nc2ccccc21 (stereo unspecified)	HCMV inh -101.8
COc1ccc(NC(=O)c2cccnc2)cc1OCC(C)C	none
COc1ccc(C2=NN(C(=O)CCC(=O)O)C(c3ccc(F)cc3)C2)cc1 (stereo unspecified)	none
CCOc1ccc(-c2oc3ccccc3c(=O)c2O)cc1OCC	HCMV inh -65, LASV entry inh inconclusive
COc1ccccc1N1CCN(C(=O)CSc2ncnc3scc(-c4ccccc4)c23)CC1	Marburg entry inh inconclusive, FMDV antiviral inconclusive, LASV entry inh 6.3µM
COc1ccc(-n2c(O)c(/C=C3\C=Nc4ccc(Br)cc43)c(=O)[nH]c2=O)cc1	FMDV antiviral 15.8µM
CNc1ccc(/C=C/C(=O)c2ccc3c(c2)OCCO3)cc1[N+](=O)[O-]	none
C=C1C(=O)c2sccc2C(c2ccc(OC)c(OC)c2)C1COC(C)=O (stereo unspecified)	HCMV inh -102, Marburg entry inh 0.89µM, FMDV antiviral 13µM, LASV entry inh 7.9µM
CCNC(=S)NC1CC2CCCC(C1)N2Cc1ccc(C)cc1 (stereo unspecified)	none (no result: Marburg entry inh, LASV entry inh)
C[C@H]1CN([C@@H](C)CO)C(=O)CCCn2nncc2CO[C@@H]1CN(C)Cc1ccc2cccnc2c1	none (no result: Marburg entry inh, FMDV antiviral, LASV entry inh)
Cc1cccc(NC(=O)C2CCCN(S(=O)(=O)c3ccc(-n4cnnn4)cc3)C2)c1 (stereo unspecified)	Marburg entry inh inconclusive
COC(=O)c1c(NC(=O)/C=C/C(=O)O)sc(C)c1-c1ccc(C(C)C)cc1	HCMV inh inconclusive, FMDV antiviral 14.1µM, LASV entry inh 5.62µM
Cc1ccc(Cl)cc1N1CCN(c2ncnc3c2nc2n3CCCCC2)CC1	FMDV antiviral inconclusive (no result: Marburg entry inh)
Cc1cccn2c(=O)c(C=NCc3ccco3)c(Nc3ccc(SC(F)F)cc3)nc12	Marburg entry inh inconclusive, LASV entry inh 9.2µM
CC(C)c1nn2c(=O)cc(COC(=O)c3cccc(NC(=O)COc4ccc(F)cc4)c3)nc2s1	none (no result: Marburg entry inh)
CCOc1ccc(CCN2C(=O)C(=O)N([C@@H](Cc3ccccc3)CN3CCC[C@H]3CN3C(=O)C(=O)NC[C@@H]3Cc3ccc(O)cc3)C[C@@H]2Cc2ccc(O)cc2)cc1	none (no result: Marburg entry inh, LASV entry inh)
COc1cccc(OC)c1C(=O)NCCc1sc(-c2cccc(F)c2)nc1C	none (no result: Marburg entry inh)
Cc1ccc(Cl)cc1NC(=O)Nc1cccs1	HCMV inh inconclusive, Marburg entry inh 10µM
C#CCOCCOCCOCCNc1nc(N2CCN(C(=O)CCCCCCCCCCNC(=O)[C@@H](CCC(=O)O)n3cc(CCCCCN)nn3)CC2)nc(N2CCN(C(=O)CCCCCCCCCCNC(=O)[C@H]([C@@H](C)CC)n3cc(CCCCCN)nn3)CC2)n1	none (no result: HCMV inh, Marburg entry inh, LASV entry inh)
Cc1ccc(S(=O)(=O)CCC(=O)Nc2ccc(Br)cc2C)cc1	HCMV inh active (no result: Marburg entry inh)
Cc1ccc(C(=O)Nc2ccc(F)cc2)cc1NC1=NC2CS(=O)(=O)CC2S1 (stereo unspecified)	HCMV inh -101 (no result: Marburg entry inh, LASV entry inh)
Cc1cc(Nc2ccccc2)n(-c2nc3ccccc3[nH]2)n1	HCMV inh -86.0, Marburg entry inh inconclusive, LASV entry inh inconclusive
CCOc1cc(NC(=S)NCCCN2CCOCC2)c(OCC)cc1NC(=O)CC(C)C	HCMV inh -93
COc1cc(SC#N)ccc1N=Cc1c(C)[nH]n(-c2ccc(Cl)cc2)c1=O	Marburg entry inh inconclusive
COc1ccc(CNC(=O)CCn2c(=O)c3cccn3c3ccc(F)cc32)cc1	none (no result: Marburg entry inh, LASV entry inh)
COc1cccc(CNC(=O)CCC(=O)N2Cc3cccc(OC)c3Oc3ncccc32)c1OC	none (no result: Marburg entry inh)
CCOC(=O)N1CCN(c2ccccc2OC)CC1	none
COc1cc(C2C(C(=O)Nc3ccccc3)=C(C)Nc3nnnn32)cc(OC)c1OC (stereo unspecified)	HCMV inh -105.9
CN(c1ccccc1)S(=O)(=O)c1ccc(C(=O)Nc2nnc(-c3ccco3)o2)cc1	HCMV inh -95, Marburg entry inh inconclusive
O=C(CCc1ccccc1)N1CCc2c([nH]c3ccccc23)C1c1ccc(F)cc1 (stereo unspecified)	HCMV inh -90, LASV entry inh inconclusive (no result: Marburg entry inh)

High-throughput results: PubChem BioAssay, National Center for Advancing Translational Sciences (NCATS)
